Structures are written as SMILES. Values joined by “and” are separate entries in the source; they are usually repeats but may differ in a detail not shown here. Equal entries are not always repeated. Records with an inconclusive call do not appear. Active and inactive are the calls of the source. Unless noted, the limit is not given here; nearly all actives have AC50 up to about 26 µM.

The values that follow come from PubChem BioAssay.

Assay [1] can be described thus: viability loss in pontine glioma line – cell-based, SU-DIPG-XXV, MIPE5.0, CellTiter-Glo, qHTS, dose response (AID 1347065).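 Also: cells exposed to compound for 48 hours before ATP readout.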 The note with it: CellTiter-Glo ATP luminescence. (In general: ATP-based viability assays read luminescence as a measure of living cells.)
A short description of assay [2]: SU-DIPG-VI glioma cell viability, MIPE4.0 library, CellTiter-Glo luminescence, qHTS (AID 1347066; cut-off not given, nearly all actives have AC50 up to about 30 µM;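 also: cells exposed to compound for 48 hours before readout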). The note with it: CellTiter-Glo ATP luminescence.
Assay [3] is described as follows: JHH-DIPG-1 glioma cell viability, MIPE5.0 library, CellTiter-Glo luminescence, qHTS (AID 1347067).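 Also: cells exposed to compound for 48 hours before readout.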 The note with it: JHH-DIPG-1 glioma viability, CellTiter-Glo ATP luminescence.
Assay [4] is described as follows: SU-DIPG-XXV glioma cell viability, MIPE5.0 library, qHTS (AID 1347068; cut-off not given, nearly all actives have IC50 up to about 30 µM;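 as to IC50: cells exposed to compound for 48 hours before viability readout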). (In general: qHTS replaces the single test concentration by a dilution series.)
The nature of assay [5]: sensitizers of A549 cells to miR-34 induction, primary screen, imaging, A549 dox-inducible miR-34, nuclei and caspase counts (AID 1347080;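 active = compounds whose cell count with miR-34 switched on is under 0.7 times the count with it off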). To be noted: A549 miR-34 inducible, Hoechst nuclei count, 48 h.
Assay [6] in a line: survival rescue of mitochondrial mutant cells in low glucose, primary screen, MELAS cybrids, Rieske KO mouse fibroblasts, CellTiter-Glo (AID 1508586;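 active = mean z-score across replicates of 1.96 or higher in either the MELAS or the Rieske mutant cell line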;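 also: z relative to plate mean and SD of compound and empty wells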).
The target of assay [7] is NAD(+) hydrolase SARM1 (Homo sapiens) (UniProt Q6SZW1). Nature of the assay: SARM1 TIR NADase inhibitors, cell lysate, NAD-Glo luminescence (AID 1508614;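 active = compound whose remaining NAD level is above about 45 nM, limit read from the data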;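 also: higher remaining NAD means stronger inhibition of SARM1 NADase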). The note with it: SAM-TIR HEK293T lysate NADase, at 1 µM, stronger effect = higher value.
Chain of NAD(+) hydrolase SARM1 (Homo sapiens) (Q6SZW1 whole entry, looked up, the tested form may be a part): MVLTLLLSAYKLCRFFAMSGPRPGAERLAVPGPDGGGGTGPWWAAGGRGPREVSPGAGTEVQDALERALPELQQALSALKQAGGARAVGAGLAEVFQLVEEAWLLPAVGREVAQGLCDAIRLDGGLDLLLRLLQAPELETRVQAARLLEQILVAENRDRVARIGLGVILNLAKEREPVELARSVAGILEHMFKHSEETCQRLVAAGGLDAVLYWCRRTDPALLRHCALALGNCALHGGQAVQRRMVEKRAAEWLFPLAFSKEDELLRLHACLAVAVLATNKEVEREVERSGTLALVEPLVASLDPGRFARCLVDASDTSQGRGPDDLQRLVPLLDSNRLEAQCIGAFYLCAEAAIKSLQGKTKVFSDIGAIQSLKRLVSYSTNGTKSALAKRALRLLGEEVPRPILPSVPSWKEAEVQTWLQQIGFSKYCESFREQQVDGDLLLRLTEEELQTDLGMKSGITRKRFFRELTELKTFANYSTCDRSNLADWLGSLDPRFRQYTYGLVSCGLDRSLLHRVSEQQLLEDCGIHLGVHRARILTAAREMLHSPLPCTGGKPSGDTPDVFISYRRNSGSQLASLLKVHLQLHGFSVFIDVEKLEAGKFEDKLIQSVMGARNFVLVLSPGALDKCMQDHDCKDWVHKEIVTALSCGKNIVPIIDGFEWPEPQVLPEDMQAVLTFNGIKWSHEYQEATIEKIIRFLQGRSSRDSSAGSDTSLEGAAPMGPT
For assay [8], the target named is Mitogen-activated protein kinase 7 (Homo sapiens) (UniProt Q13164). The experiment in a line: ERK5 transactivation activators in reporter cells, primary screen, cell-based, HTS (AID 1508626;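 active = luciferase signal above three times the same-plate solvent-only control wells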;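 also: luciferase driven by Gal4-ERK5 fusion binding five Gal4 sites before minimal TATA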). The note with it: HeLa Gal4-ERK5 transactivation, 18 h, at 5 µM, stronger effect = higher value.
Chain of Mitogen-activated protein kinase 7 (Homo sapiens) (Q13164 whole entry, looked up, the tested form may be a part): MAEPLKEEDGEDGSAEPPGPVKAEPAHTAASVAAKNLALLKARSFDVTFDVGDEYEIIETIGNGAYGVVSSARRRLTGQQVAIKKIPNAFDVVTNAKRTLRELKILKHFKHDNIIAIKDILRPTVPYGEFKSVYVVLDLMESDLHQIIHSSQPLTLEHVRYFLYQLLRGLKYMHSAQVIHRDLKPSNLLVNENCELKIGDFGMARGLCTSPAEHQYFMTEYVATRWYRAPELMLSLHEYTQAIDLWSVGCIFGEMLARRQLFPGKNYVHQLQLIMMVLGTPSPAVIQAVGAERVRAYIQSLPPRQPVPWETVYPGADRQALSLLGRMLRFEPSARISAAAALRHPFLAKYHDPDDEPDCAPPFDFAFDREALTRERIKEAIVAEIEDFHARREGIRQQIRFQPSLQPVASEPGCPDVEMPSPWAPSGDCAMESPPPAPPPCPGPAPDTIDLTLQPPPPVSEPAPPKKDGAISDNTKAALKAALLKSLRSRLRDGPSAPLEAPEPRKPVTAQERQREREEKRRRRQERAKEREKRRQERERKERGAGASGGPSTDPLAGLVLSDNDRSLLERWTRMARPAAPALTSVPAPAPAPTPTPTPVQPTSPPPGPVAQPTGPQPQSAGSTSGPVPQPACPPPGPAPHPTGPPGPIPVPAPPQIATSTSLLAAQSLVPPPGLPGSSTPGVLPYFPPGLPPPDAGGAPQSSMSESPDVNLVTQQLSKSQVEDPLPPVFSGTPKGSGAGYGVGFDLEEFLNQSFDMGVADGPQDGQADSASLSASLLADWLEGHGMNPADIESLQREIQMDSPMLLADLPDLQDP
A short description of assay [9]: viability rescue of complex I mutant cybrids, primary screen, cell-based, galactose medium, ATP luminescence (AID 1645843;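 active = z-score of at least 1.8 in each of two replicates, scored against plate mean and spread of sample wells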;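 also: positive z means more ATP and so rescue of galactose-driven cybrid death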). To be noted: complex I mutant cybrid cells, 72 h, stronger effect = higher value.
Assay [10] in a line: modifiers of HSF1 nuclear foci, imaging, Selleck Cancer Library (AID 1347162; in the data active = plate-normalised HSF1 focus index below about 0.46). To be noted: human cells, at 10 µM; SSMD: measured here: HSF1 foci SSMD mean; cell count: measured here: cell number; plate-normalised HSF1 focus index: stronger effect = lower value.
The nature of assay [11]: phospholipid biosynthesis inhibitors in animal cells, primary screen, cell-based, LOPAC library, screen 4 (AID 1347384; call rule not given here). To be noted: phospholipid biosynthesis inhibition screen, at 10 µM.
Setting [12] is: stronger effect = lower value, cell number ratio, induced over uninduced.
The mark [13] stands for this setting: measured here: relative caspase fold change +Dox/-Dox.
The mark [14] stands for this setting: measured here: total cells with miR-34 induction, stronger effect = lower value.
[15] abbreviates: measured here: total cells without miR-34 induction.
Setting [16] is: MELAS cybrid survival, CellTiter-Glo 48 h, stronger effect = higher value.
The mark [17] stands for this setting: Rieske KO mouse fibroblast survival, CellTiter-Glo 72 h.

As to `NCC1CCC(C(=O)O)CC1` (stereo not given), the outcome in [1], in assay [2], in [3] and in [4] was inactive. Also, the fold change in [5] (setting [12]) is 0.928 (inactive) and 0.834 (inactive); in [5] (setting [13]), 1.25 and 2.45. For the same compound, the cell count was 8960 and 11200 in assay [5] (setting [14]); 9660 and 13500 in assay [5] (setting [15]). Besides, the z-score is -0.244 (inactive) in assay [6] (setting [16]) and -0.313 in assay [6] (setting [17]). Besides, the remaining NAD in assay [7] is 10 nM (inactive). In assay [8], the luciferase signal was 44 AU (inactive).
As for `C[C@@H]1CN(c2c(F)c(N)c3c(=O)c(C(=O)O)cn(C4CC4)c3c2F)C[C@H](C)N1`, the outcome in assay [1], in [2], in [3] and in assay [4] was inactive. For the same compound, the fold change in assay [5] (setting [12]) was 0.881 (inactive); in [5] (setting [13]), 1.37. The cell count in assay [5] (setting [14]) came out at 9500; in assay [5] (setting [15]) it was 10800. The z-score was -0.149 (inactive) and 0.182 (inactive) in [6] (setting [16]); -0.511 and -0.3 in [6] (setting [17]); 0.565 (inactive) in [9]. For the same compound, the remaining NAD in assay [7] is 10 nM (inactive).
Consider `CN(C)c1ccc2nc3ccc(=[N+](C)C)cc-3sc2c1`, for which the AC50 – broadly, the midpoint of the concentration-response curve, whichever way the signal moves – in assay [1] is 5.9 µM (active); in assay [2] it was 2.35 µM (active); in [3], 10.5 µM (active). The half-maximal inhibitory concentration (IC50) (usually the midpoint of a concentration-inhibition curve) in [4] was 9.34 µM (active). The values for the fold change in [5] (setting [12]) and in assay [5] (setting [13]) were 0.946 (inactive) and 1.47, respectively. Also, the cell count in assay [5] (setting [14]) was 3100; in [5] (setting [15]), 3280. Further, in assay [7], the remaining NAD is 10 nM (inactive). Moreover, in assay [8], the luciferase signal was 80 AU (inactive).
For the compound `C[C@]12CC[C@@H]3c4ccc(O)cc4CC[C@H]3[C@@H]1C[C@@H](O)[C@@H]2O`, the outcome in assay [1], in [2] and in assay [4] was inactive. Further, the AC50 in assay [3] is 23.5 µM (active). The fold change in [5] (setting [12]) is 0.957 (inactive) and 0.899 (inactive); in assay [5] (setting [13]) it was 0.729 and 1.36. In addition, the cell count is 9380 and 8690 in assay [5] (setting [14]); 9810 and 9670 in assay [5] (setting [15]). In addition, the z-score in assay [6] (setting [16]) is 0.707 (inactive) and -0.312 (inactive); in [6] (setting [17]) it was 0.79 and 0.38; in [9] it was 0.76 (inactive). Further, the remaining NAD in [7] is 10 nM (inactive). Moreover, in assay [8], the luciferase signal is 64 AU (inactive).
Regarding `CC(=O)[C@]1(O)Cc2c(O)c3c(c(O)c2[C@@H](O[C@H]2C[C@H](N)[C@H](O)[C@H](C)O2)C1)C(=O)c1ccccc1C3=O`, the figures for the AC50 in assay [1], in assay [2] and in assay [3] were 5.25 µM (active), 13.2 µM (active) and 4.68 µM (active), respectively. The IC50 in [4] was 23.5 µM (active). Also, the fold change in assay [5] (setting [12]) was 1.18 (inactive) and 1.09 (inactive); in [5] (setting [13]), 0.974 and 1.09. For the same compound, the cell count in [5] (setting [14]) was 743 and 2700; in [5] (setting [15]) it was 630 and 2460; in assay [10] it was 5180. The same compound had an SSMD in assay [10] of -18.6. Besides, in assay [10], the plate-normalised HSF1 focus index is 0.0445 (active). The compound was classed as inactive in assay [11]. In addition, the z-score in [6] (setting [16]) was 2.62 (active); in assay [6] (setting [17]), -0.996; in assay [9] it was -1.04 (inactive) and -2.14 (inactive).
Take `CC1(C)O[C@@H]2C[C@H]3[C@@H]4C[C@H](F)C5=CC(=O)C=C[C@]5(C)[C@@]4(F)[C@@H](O)C[C@]3(C)[C@]2(C(=O)CO)O1`: the compound was called inactive in assay [1], in [2], in assay [3] and in assay [4]. For the same compound, the fold change was 0.962 (inactive) and 0.858 (inactive) in assay [5] (setting [12]); 2.42 and 1.12 in assay [5] (setting [13]). Moreover, the cell count is 7620 and 6920 in assay [5] (setting [14]); 7920 and 8070 in [5] (setting [15]). Further, the z-score was 0.713 (inactive) and 0.472 (inactive) in [6] (setting [16]); 0.469 and 1.67 in assay [6] (setting [17]); -0.48 (inactive) and 0.45 (inactive) in assay [9]. Besides, the remaining NAD in assay [7] is 10 nM (inactive). Besides, the luciferase signal in assay [8] was 124 AU (inactive).
For the compound `CCCCN(CCCC)CCC(O)c1cc2c(Cl)cc(Cl)cc2c2cc(C(F)(F)F)ccc12` (stereo not given), the AC50 in [1] was 23.5 µM (active); in assay [2] it was 23.5 µM (active); in [3], 16.6 µM (active). Further, in [4], the IC50 is 20.9 µM (active). Further, the fold change in [5] (setting [12]) was 0.972 (inactive); in assay [5] (setting [13]), 0.81. For the same compound, the cell count in assay [5] (setting [14]) was 8330; in [5] (setting [15]), 8580. Also, the z-score is -1.05 (inactive) in assay [6] (setting [16]) and -0.678 in assay [6] (setting [17]).
